# Reference: PubChem BioAssay (EPA / NIEHS)
# Results filed as inconclusive are left out. Calls of active or inactive are those of the source. The calls were made as follows, unless noted: active = hit-call score of the fitted dose curve at least 0.9, where 1 is the maximum; inactive = score below 0.9.
# Assays:
# IYD (gene 389434) = assay: CCTE_GLTED_hIYD: CCTE's human Iodotyrosine Deiodinase (xIYD) Inhibition Assay, Great Lakes Toxicology and Ecology Division (GLTED) Lab (AID 2284317; active = hit-call score of the fitted dose curve at least 0.9, where 1 is the maximum;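 also: cell-free human IYD enzyme made in baculovirus insect cells; iodide freed from monoiodotyrosine measured by cerium arsenite color change at 420 nm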)
# Procedure, shortened: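 Absorbance change at 420 nm from the iodide-catalysed cerium-arsenic reaction reports free iodide released by human IYD from monoiodotyrosine. Enzyme, substrate and chemical are incubated 3 h; loss of signal is fitted relative to DMSO baseline.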
# [1] = CCTE_Deisenroth_5AR_NBTE_donor: CCTE's 5alpha-reductase NanoBRET Target Engagement Assay […], Deisenroth Lab (AID 2284319); conditions: actives raise or lower the signal
# Procedure, shortened: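 HEK293T cells were reverse transfected with an SRD5A2-NanoLuc vector for 20 h, exposed to test chemical (8 points, 10 nM - 29.9 uM) for 3 h, then testosterone tracer for 2 h more. Donor luminescence (460 nm) was read; bidirectional fit versus DMSO.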
# [2] = CCTE_Deisenroth_5AR_NBTE_acceptor: CCTE's 5alpha-reductase NanoBRET Target Engagement Assay - Autofluorescence Screen, Deisenroth Lab (AID 2284321); conditions: actives raise or lower the signal;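 also: compound fluorescence in the acceptor channel under 460 nm excitation flags autofluorescence artifacts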
# Procedure, shortened: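 HEK293T cell-based NanoBRET assay read 5 h after dosing; this acceptor channel serves as an autofluorescence artifact screen. Chemicals at nominal 100 uM were scanned in three independent runs (n=3), excitation 460 nm. Fitting was bidirectional versus DMSO baseline.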
# SRD5A2 (gene 6716) = assay: CCTE_Deisenroth_5AR_NBTE_ratio: CCTE's 5alpha-reductase NanoBRET Target Engagement Assay - Ratio, Deisenroth Lab (AID 2284322); conditions: actives raise or lower the signal
# Procedure, shortened: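 HEK293T transiently expressing SRD5A2-NanoLuc; cells exposed to chemical (8-point, 10 nM - 29.9 uM) for 5 h total, testosterone tracer added for final 2 h. NanoBRET acceptor/donor ratio (650/460 nm), bidirectional fit vs DMSO.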
# [3] = IUF_NPC2-5_cytotoxicity_120hr: Cytotoxicity Assessment at 120 hours in the Leibniz Research Institute for Environmental Medicine (IUF) Neural Progenitor Cell Migration and Differentiation Assay (NPC2-5) (AID 2284307; active = hit-call score of the fitted dose curve at least 0.9, where 1 is the maximum;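 also: LDH released into supernatant as membrane damage marker via resorufin fluorescence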)
# Procedure, shortened: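 Human fetal neural progenitor spheres (0.3 mm, GW 16-19 cortex) were plated on poly-D-lysine/laminin in N2 differentiation medium and exposed for 120 h, with half-medium refresh at day 3. LDH release into supernatant was read by resorufin fluorescence.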
# [4] = IUF_NPC2-5_cell_number_120hr: Cell Number Assessment at 120 hours in the Leibniz Research Institute for Environmental Medicine (IUF) Neural Progenitor Cell Migration and Differentiation Assay (NPC2-5) (AID 2284308);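 also: count of Hoechst-stained nuclei in migration zone around plated human neural progenitor spheres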
# Procedure, shortened: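 Primary human fetal neural progenitor spheres (GW 16-19, 0.3 mm) plated on poly-D-lysine/laminin in N2 differentiation medium, exposed from day 0 for 120 h with half-medium refresh at day 3; Hoechst-positive nuclei counted in migration area versus DMSO control.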
# [5] = IUF_NPC2-5_viability_120hr: Viability Assessment at 120 hours in the Leibniz Research Institute for Environmental Medicine (IUF) Neural Progenitor Cell Migration and Differentiation Assay (NPC2-5) (AID 2284312)
# Procedure, shortened: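 Human fetal (GW 16-19) neural progenitor spheres of 0.3 mm were plated on poly-D-lysine/laminin in N2 differentiation medium and exposed from day 0 for 120 h, with half-medium refresh at day 3. Viability was read as alamar blue resazurin-to-resorufin fluorescence against DMSO.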
# [6] = CCTE_Mundy_HCI_iCellGluta_NOG_NeuriteLength: CCTE's Neurite Outgrowth Assay in iCellGluta cells for Neurite Length, Mundy Lab (AID 2284318; active = hit-call score of the fitted dose curve at least 0.9, where 1 is the maximum)
# Procedure, shortened: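 Automated high-content imaging of betaIII-tubulin (Alexa Fluor-488) and Hoechst-stained cells gave neurite length, normalized to the DMSO baseline.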
# [7] = IUF_NPC1_cytotoxicity_72hr: Cytotoxicity Assessment at 72 hours in the Leibniz Research Institute for Environmental Medicine (IUF) Neural Progenitor Cell Proliferation Assay (NPC1) (AID 2284332; active = hit-call score of the fitted dose curve at least 0.9, where 1 is the maximum;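 also: rising LDH signal means more cytotoxicity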)
# Procedure, shortened: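 Spheres of primary human neural progenitors are plated one per well on day 0 in growth-factor medium and dosed at once. After three days at 37C, supernatant LDH is measured fluorimetrically via resazurin reduction.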
# TTR (gene 7276) = assay: CCTE_GLTED_hTTR_0.5uM: CCTE's human Transthyretin (hTTR) Inhibition Assay, with 0.5uM TTR, Great Lakes Toxicology and Ecology Division (GLTED) Lab (AID 2284320)
# Procedure, shortened: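 Cell-free displacement assay in which human TTR at 0.5 uM was incubated with test chemical for 2 h. Displacement of the ANSA probe was read by fluorescence at 380 nm excitation/475 nm emission. Loss of signal was fitted in the positive direction versus DMSO.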
# [8] = TAMU_PeakParms_SingleDonor1434_Asystole: Texas A&M University (TAMU) 1.5-hr Human Induced Pluripotent Stem Cell (iPSC)-derived Cardiomyocytes Calcium (Ca+2) Flux Assay for Cardiotoxicity: Asystole (quiescence of beating) (AID 2284328; active = hit-call score of the fitted dose curve at least 0.9, where 1 is the maximum)
# Procedure, shortened: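 Human iPSC-derived cardiomyocytes (donor 1434) were exposed to 0.2, 1, 10 and 100 uM compound in 0.5% DMSO for 90 min at 37C. Ca2+-dye fluorescence gave average peak frequency; POD is EC95, a 95% beat-rate drop versus DMSO.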
smiles,measurement,setting,value
O=C1C(Cl)=C(Cl)C(=O)c2ccccc21,AC50,IYD (gene 389434),55 µM (active)
same,AC50,[1],50 µM (active)
same,outcome,[2],inactive
same,outcome,SRD5A2 (gene 6716),inactive
CCC(C)(C)c1ccc(O)c(C(C)(C)CC)c1,AC50,IYD (gene 389434),37 µM (active)
COP(=O)(OC)O/C(=C\Cl)c1cc(Cl)c(Cl)cc1Cl,AC50,[3],5.39 µM (active)
same,AC50,[4],0.356 µM (active)
same,AC50,[5],1.06 µM (active)
same,outcome,IYD (gene 389434),inactive
same,AC50,[6],51.5 µM (active)
same,AC50,[7],75.5 µM (active)
CC(C)(c1ccc(OCC2CO2)cc1)c1ccc(OCC2CO2)cc1 (stereo unspecified),outcome,IYD (gene 389434),inactive
same,outcome,[1],inactive
same,outcome,[2],inactive
same,outcome,SRD5A2 (gene 6716),inactive
CC(=O)[O][Hg][c]1ccccc1,AC50,[1],27.1 µM (active)
same,AC50,[2],25.3 µM (active)
same,AC50,SRD5A2 (gene 6716),50 µM (active)
c1cc[c]([Hg][c]2ccccc2)cc1,outcome,[1],inactive
same,outcome,[2],inactive
same,outcome,SRD5A2 (gene 6716),inactive
CCC[CH2][Sn]([CH2]CCC)([CH2]CCC)[O]C(=O)c1ccccc1,outcome,IYD (gene 389434),inactive
same,AC50,[1],5.2 µM (active)
same,AC50,[2],6.56 µM (active)
same,AC50,SRD5A2 (gene 6716),10 µM (active)
CCCCCCCCc1ccc(O)cc1,AC50,IYD (gene 389434),35.7 µM (active)
O=C(O)C(F)(F)C(F)(F)C(F)(F)C(F)(F)C(F)(F)C(F)(F)C(F)(F)C(F)(F)C(F)(F)C(F)(F)F,AC50,IYD (gene 389434),51.3 µM (active)
same,outcome,[1],inactive
same,AC50,TTR (gene 7276),1.98 µM (active)
same,outcome,[2],inactive
same,outcome,SRD5A2 (gene 6716),inactive
Oc1cccc2cccnc12,outcome,[8],inactive
C[C@H]1CCCC(=O)CCC/C=C/c2cc(O)cc(O)c2C(=O)O1,outcome,[1],inactive
same,outcome,[2],inactive
same,outcome,SRD5A2 (gene 6716),inactive
O=C(Nc1ccc2[nH]ccc2c1)c1cc2cc(F)ccc2n1Cc1cccc(F)c1,outcome,[1],inactive
same,outcome,[2],inactive
same,AC50,SRD5A2 (gene 6716),3.93 µM (active)
CCC1(c2ccc(N)cc2)CCC(=O)NC1=O (stereo unspecified),outcome,[1],inactive
same,outcome,[2],inactive
same,outcome,SRD5A2 (gene 6716),inactive
O=C1C2(Cl)C3(Cl)C4(Cl)C(Cl)(Cl)C5(Cl)C3(Cl)C1(Cl)C5(Cl)C24Cl (stereo unspecified),AC50,IYD (gene 389434),40.1 µM (active)
same,AC50,[6],15 µM (active)
O=C(O)C(F)(F)C(F)(F)C(F)(F)C(F)(F)C(F)(F)C(F)(F)F,outcome,[6],inactive
same,AC50,TTR (gene 7276),0.395 µM (active)
CC(C)(c1ccccc1)c1ccc(O)c(C(C)(C)c2ccccc2)c1,AC50,IYD (gene 389434),29.2 µM (active)
